# Bioassay records from PubChem BioAssay.
# VP16 counter – inhibits Gal4-VP16 luciferase reporter, ROR gamma counter-screen | Drosophila S2 Gal4-VP16 UAS-luciferase, luminescence, 20 h | Potency, µM (highest dose often 53.6 µM), inactives show top-dose activity, negative = inhibition, usual class: inhibitors | 3.5% of 310,000 active;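 also: Gal4-VP16 expression switched on by copper sulfate through the metallothionein promoter; nearly all actives have a fitted effect of over 50% in size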
# TDP1 cell CPT – DT40-hTDP1 cell growth loss with CPT; 12% of 420,000 active; chicken DT40 Tdp1-/-;hTDP1 cells + 20 nM CPT, ATP luminescence, 48 h; Potency, µM (series often up to 46.2 µM), inactives show top-dose activity change, negative = growth inhibition, actives largely listed as inhibitors; AID 686979; also: nearly all actives have a fitted effect of over 55% in size
#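 Chicken DT40 Tdp1-/- cells complemented with human TDP1, 400 cells/well, exposed to compounds plus 20 nM camptothecin for at least 48 h at 37 C; viability read as ATP content by CellTiter-Glo luminescence.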
# TDP1 inh – inhibitors of human tyrosyl-DNA phosphodiesterase TDP1 | recombinant TDP1, AlphaScreen DNA substrate cleavage | Potency, µM (highest dose often 130 µM), without a hit: top-dose activity change, negative = inhibition, most hits filed as inhibitors | 0.28% of 350,000 active; also: nearly all actives have a fitted effect of over 40% in size
#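 Recombinant human Tdp1 (E. coli-expressed, 1 nM final) preincubated with compounds 15 min at room temperature, then 5'-biotin/3'-phosphotyrosine-FITC DNA substrate (15 nM final) added for 5 min. AlphaScreen beads (10 ug/ml final) added 10 min; cleavage lowers signal.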
# RORg inh – blocks mouse ROR gamma transcriptional activity; P51450; Potency, µM (doses to about 53.6 µM), for inactives: at the top dose activity change, negative = inhibition, hits mostly inhibitors; Drosophila S2 Gal4-RORgamma UAS-luciferase reporter, 20 h; 5.4% of 310,000 active; also: nearly all actives have a fitted effect of over 60% in size
# Target sequence (P51450 whole entry, looked up, the tested form may be a part): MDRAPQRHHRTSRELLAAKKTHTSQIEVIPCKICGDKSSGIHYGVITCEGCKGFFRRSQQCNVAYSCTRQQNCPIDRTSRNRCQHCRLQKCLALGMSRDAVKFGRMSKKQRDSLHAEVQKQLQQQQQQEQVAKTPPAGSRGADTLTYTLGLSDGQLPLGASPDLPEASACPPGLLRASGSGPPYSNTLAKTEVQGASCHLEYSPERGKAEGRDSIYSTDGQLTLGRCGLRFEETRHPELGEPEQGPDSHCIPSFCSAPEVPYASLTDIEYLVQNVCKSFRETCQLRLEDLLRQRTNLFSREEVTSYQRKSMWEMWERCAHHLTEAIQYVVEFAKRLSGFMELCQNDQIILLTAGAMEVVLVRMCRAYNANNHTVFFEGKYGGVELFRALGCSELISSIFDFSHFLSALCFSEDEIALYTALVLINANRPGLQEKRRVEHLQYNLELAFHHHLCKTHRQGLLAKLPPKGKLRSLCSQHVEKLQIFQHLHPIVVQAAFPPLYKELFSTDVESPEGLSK
#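 Using a luciferase readout, inhibitors were identified by reduced reporter activity in Drosophila cells coexpressing a copper-inducible Gal4–ROR gamma fusion and UAS-driven Photinus luciferase, incubated 20 hr after 700 uM copper sulfate.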
# TDP1 cell noCPT – qHTS for Inhibitors of human tyrosyl-DNA phosphodiesterase 1 (TDP1): qHTS in cells in absence of CPT; DT40 Tdp1-/- hTDP1 cells, no CPT, ATP luminescence, 48 h; Potency, µM (top dose mostly 46.2 µM), inactives show top-dose activity change, negative = growth inhibition, actives largely listed as inhibitors; 15% of 420,000 active; also: nearly all actives have a fitted effect of over 55% in size
#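 Cells were dispensed at 400 per well, compounds added by pin tool, plates incubated ≥48 hr at 37 °C, then CellTiter-Glo added for 30 min at room temperature before luminescence reading. Line: DT40 Tdp1-/- complemented with hTDP1; camptothecin omitted.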
# Starred values were filed as active, the others as inactive; ? = inconclusive; · = no result shown; [ ] = dose if it differs, or a comment. A selection: hits, their analogues and other compounds. The true share with any hit is near 19%. Calls follow the shape of the dose curve; as a rule, active = well fitted curve in the direction sought with a large enough effect; inconclusive = small, poorly fitted or top-dose-only effect, or another doubt; inactive = no such curve, though single readings can be large; an effect the other way counts as inactive or inconclusive. % is scaled to controls: 0 for no effect and ±100 for the full control effect; potency is read from the fitted curve at half-maximal effect.
SMILES,VP16 counter,TDP1 cell CPT,TDP1 inh,RORg inh,TDP1 cell noCPT
N=C(N)c1ccc(OCCCCCOc2ccc(C(=N)N)cc2)cc1,4.2%,1.84µM*,4.3%,1.4%[10 µM],2.06µM*
COCCNc1ncnc2ccc(-c3cccc(OC)c3)cc12,2.7%,?,·,?,23.1µM*
COC(=O)C1C(=O)/C(=C(/C)N2CCCC2)C(=O)CC1(C)C (configuration not stated),22.7%,-12.7%,-7.9%,-1.0%,-7.8%
C=CCNC(=O)C1CCN(c2ccc(S(=O)(=O)N3CCOCC3)cc2Cl)CC1,-8.4%,-9.3%,0.0%,?,-29.2%
COc1ccc2oc(C(=O)Nc3nc(-c4ccccn4)cs3)c(C)c2c1,·,5.8µM*,5.3%,·,5.8µM*
O=C(Cn1c(=O)ccc2cc(S(=O)(=O)N3CCCC3)ccc21)NCc1ccc(Cl)cc1,·,?,3.3%,·,?
COc1ccc(Br)c(C(=O)NC(C)(C)CO)c1,-1.8%,-20.1%,5.1%,33.6%,-27.8%
COc1ccc(C(=O)C[n+]2cccc3cc(OC)ccc32)cc1,-1.1%,?,·,23.2%,20.6µM*
CCOc1ccccc1CN1CCNC(=O)C1CC(=O)NCc1ccccn1 (configuration not stated),?,-25.3%,1.5%,11.2µM*,15.3%
Cc1cccc(/C(N)=N/OC(=O)CCCc2ccccc2)c1,4.1%,-18.1%,56.2µM*,?,10.7%
COc1ccc(C2=NOC(Cn3nc(C(=O)NCc4cccs4)cc3-c3ccccc3)C2)cc1 (configuration not stated),·,?,2.5%,·,?
C=CCn1c(-c2cc(Cl)ccc2OC)n[nH]c1=S,17.8µM*,3.3%,3.8%,11.2µM*,-2.7%
COC(C/C=C/[C@@H](O)[C@@H](C)OCc1ccccc1)OC,·,-3.1%,·,·,-21.2%
CN(c1ccc(C(=O)NCCSCc2ccco2)cc1)S(C)(=O)=O,?,-20.2%,-2.2%,-16.8%,?
O=C(c1ccc(Cl)cc1)N1CCN(c2cccc3[nH]ccc23)CC1,-9.5%,-6.5%,5.5%,2.2%,-23.6%
O=C(NCC1CC1)c1ccc2nc(-c3ccoc3)c(-c3ccoc3)nc2c1,·,?,1.5%,·,11.2µM*
O=C(NCCSc1c(-c2ccccc2)[nH]c2ccccc12)c1cc2ccccc2oc1=O,-0.2%,?,9.2%,39.5%,?
O=C(Nc1cccc(NC(=O)c2cccs2)c1)c1ccc([N+](=O)[O-])o1,?,3.26µM*,-1.9%,-33.6%,3.66µM*
Cc1cc(=O)oc(C)c1C(=O)OCC(=O)c1ccc2ccccc2c1,2.2%,?,9.6%,12.4%,?
COc1ccc(C(=O)CSc2ccccc2C(=O)O)cc1,-29.8%,-15.0%,2.4%,?,-17.5%
COc1ccccc1CN(C)C(=O)c1cc(C)nc2ccccc12,-17.9%,16.4µM*,·,?,16.4µM*
COc1cccc(C2=CC(c3ccccc3O)NC(C)(C)N2)c1 (configuration not stated),·,12.6µM*,3.9%,·,15.8µM*
C[C@H]1CN([C@@H](C)CO)C(=O)Cc2cc(NC(=O)CCC(F)(F)F)ccc2O[C@H]1CN(C)S(=O)(=O)c1ccc(Cl)cc1,·,5.17µM*,-0.1%,·,?
CC(=O)Nc1ccc(SC[C@H](Cc2ccccc2)N2CC[C@@H](N)CCC2=O)cc1,·,-25.4%,·,·,0.126µM*
Cc1cc(=O)oc2c(CN3CCC(C)CC3)c(O)c(Cl)cc12,-7.9%,13.9%,?,3.5%,0.5%
O=[N+]([O-])c1ccc(C(O)CN=Cc2ccc(O)cc2O)cc1 (configuration not stated),?,23.1µM*,5.1%,?,?
